Data: PubChem BioAssay AID504914 (The Scripps Research Institute Molecular Screening Center, 2011)
Some of the results follow. Values without a mark were called inactive. How the calls were made is not given here.

Biological target: 5-hydroxytryptamine receptor 5A (Homo sapiens) (UniProt P47898)
Test: HTR5A inverse agonists, counter-screen for OPRM1-OPRD1 inverse agonist project, cell-based, luminescence (AID 504914);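 further: 0% = cells with DMSO and 100% = no-cell wells with DMSO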
Settings: HTR5A-expressing cells, inverse agonism, at 9.3 µM, active compounds read high

5-hydroxytryptamine receptor 5A (Homo sapiens), sequence (P47898 whole entry, looked up): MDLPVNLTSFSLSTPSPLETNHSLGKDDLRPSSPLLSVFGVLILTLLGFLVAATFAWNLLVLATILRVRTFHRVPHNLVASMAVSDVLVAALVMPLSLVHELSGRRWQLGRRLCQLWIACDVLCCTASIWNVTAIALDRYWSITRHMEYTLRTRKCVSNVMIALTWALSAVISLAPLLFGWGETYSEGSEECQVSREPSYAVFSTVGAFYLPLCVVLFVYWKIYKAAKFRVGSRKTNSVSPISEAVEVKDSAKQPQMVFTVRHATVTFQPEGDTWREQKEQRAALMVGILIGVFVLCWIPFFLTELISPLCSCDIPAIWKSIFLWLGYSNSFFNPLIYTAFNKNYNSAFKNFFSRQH

Structure (SMILES) | inhibition
O=C(CCl)NNc1cccc(Cl)n1 | 8.61%
O=C1C(=O)N(c2ccccc2)c2ccccc21 | 19%
COC(=O)Cc1c(-c2[nH]c3ccccc3c2CC(=O)OC)[nH]c2ccccc12 | -66.2%
Cc1ccc(C(=O)CNc2ccc(F)cc2)cc1 | -0.52%
C=CCn1c(N)c(C(=O)OCC(C)C)c2nc3ccccc3nc21 | 10.8%
Cc1cccc(N=Nc2c(O)[nH]c3ccc(F)cc23)c1 | 22.6%
CN(c1ccccc1)S(=O)(=O)c1ccc(NC(=O)COc2ccccc2)cc1 | -4.8%
Cc1ccc(NNC(=O)c2cccs2)cc1Cl | -15%
Cc1cccc2c1N(CC(=O)OC(C)C)C(=O)C2=O | -14.5%
N#CC1=C(N)C(C#N)(C#N)[C@H](c2ccsc2)[C@H]2COCC=C12 | -8.6%
O=[N+]([O-])/C=C/c1ccc2c(ccn2Cc2ccccc2)c1 | -16.4%
CSCCC(NC(=O)COc1ccccc1)C(=O)OCC(=O)c1cc2ccccc2o1 (stereo not drawn) | 12%
Cc1ccc2c(c1)C(O)(CC(=O)c1cccnc1)C(=O)N2 (stereo not drawn) | 0%
CCOC(=O)CN1C(=O)C(=O)c2cc(C)ccc21 | 12.5%
CN(O)C(=S)c1ccccc1 | 26.7%
O=C1C(=O)N(CC2COc3ccccc3O2)c2ccccc21 (stereo not drawn) | 12%
CN(C)/C=C1/Nc2ccccc2C1=O | 5.59%
Oc1ccc(N=Nc2nccs2)c(O)c1 | 23.3%
